Screening data from PubChem.
KCNQ2 inh – blocks the rat KCNQ2 potassium channel | O88943 | CHO-K1 KCNQ2, FluxOR thallium flux, 20 min; hits give low values | B-score at 10 µM | 310,000 compounds, 1.1% hits;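 active = fluorescence ratio B-score at most minus 3 library SDs, with starting brightness B-score within 2 library SDs, cut at about -5.5 in these data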
KCNQ2 pot – potentiators of rat KCNQ2 potassium channel; O88943; CHO-K1 KCNQ2, FluxOR thallium flux fluorescence; hits give high values; B-score at 10 µM; 310,000 compounds, 0.54% hits; AID 2239;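 active = fluorescence ratio B-score at least 3 SD of library B-scores, with initial fluorescence B-score within 3 of them, cut at about 5.3 in these data; same plate scores as AID 2156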;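 note: B-score of peak minus minimum over baseline fluorescence ratio after K+ and Tl+ stimulus; positive B-score means potentiation of KCNQ2 with more thallium influx and brighter signal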
Kir21 conf inh – confirmation of mouse Kir2.1 potassium channel inhibitors; AID 2032; shares compounds with KCNQ2 pot; Tl flux remaining, % of negative control (hits give low values), % at 10 µM; Kir2.1-expressing cells, FluxOR thallium flux fluorescence; hits give low values; 2,300 compounds, 41% hits;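 active = Primary-screen hit whose thallium flux fell at least 3 control SD below untreated wells in both duplicates, with normal baseline fluorescence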
HEK293 ctr – parental HEK293 activity in Kir2.1 inhibitor counter-screen. shares compounds with KCNQ2 pot. parental HEK293 cells, FluxOR thallium flux fluorescence; 0% = unstimulated blank wells. FluxOR signal as % of negative control (100 = no effect), % at 10 µM. 2,300 compounds, 19% hits;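 active = dye signal at least 3 control SD above or below untreated wells in both duplicates, raw fluorescence within 3, either direction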;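 note: percent is based on the flux ratio of peak minus minimum fluorescence over baseline F0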
CHO-K1 ctr – parental CHO-K1 activity in KCNQ2 potentiator counter-screen. shares compounds with KCNQ2 pot. parental CHO-K1 cells, FluxOR thallium flux fluorescence; zero = vehicle mean+3SD, 100% = vehicle-minus-blank window. activity increase over 3SD of controls, % at 10 µM. 1,200 compounds, 43% hits. AID 2282;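 active = signal rise of at least 3 SD above the untreated control mean, in both duplicate wells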;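 note: counter screen of KCNQ2 potentiator hits so any rise reflects channel-independent effects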
KCNQ1 sel pot – tests whether KCNQ2 potentiators also act on human KCNQ1 | shares compounds with KCNQ2 pot | CHO KCNQ1 stable, FluxOR thallium flux fluorescence; beyond 3SD, as % of vehicle-control signal | activation over 3SD threshold, % at 10 µM | 1,200 compounds, 28% hits | AID 2283;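 active = fluorescence ratio rise of at least 3 SD of vehicle wells above their mean, in both replicate wells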
Target sequence (P51787 whole entry, looked up): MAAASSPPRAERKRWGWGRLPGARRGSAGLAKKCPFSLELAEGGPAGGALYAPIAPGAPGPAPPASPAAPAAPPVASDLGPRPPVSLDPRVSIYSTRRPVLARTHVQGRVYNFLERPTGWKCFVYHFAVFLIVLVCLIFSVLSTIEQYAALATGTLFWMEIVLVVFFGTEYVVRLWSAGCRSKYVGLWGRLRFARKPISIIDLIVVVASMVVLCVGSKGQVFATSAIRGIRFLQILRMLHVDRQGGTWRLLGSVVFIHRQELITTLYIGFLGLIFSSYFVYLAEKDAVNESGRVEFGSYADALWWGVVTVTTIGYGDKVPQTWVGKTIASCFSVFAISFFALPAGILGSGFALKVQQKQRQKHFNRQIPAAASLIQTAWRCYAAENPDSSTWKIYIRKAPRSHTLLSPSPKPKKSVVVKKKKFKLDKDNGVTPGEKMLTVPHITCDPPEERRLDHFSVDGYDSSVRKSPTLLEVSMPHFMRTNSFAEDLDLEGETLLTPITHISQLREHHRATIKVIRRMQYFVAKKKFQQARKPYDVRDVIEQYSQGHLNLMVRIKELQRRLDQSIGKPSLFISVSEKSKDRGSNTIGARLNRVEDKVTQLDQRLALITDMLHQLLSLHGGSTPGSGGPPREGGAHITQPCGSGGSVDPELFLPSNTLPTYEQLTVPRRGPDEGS
KCNQ2 pot confirm – rat KCNQ2 channel potentiator confirmation. shares compounds with KCNQ2 pot. CHO-KCNQ2 cells, FluxOR thallium flux fluorescence. potentiation, less the hit threshold, % at 10 µM. 1,200 compounds, 68% hits. AID 2287;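 active = fluorescence ratio rising 3 SD or more over the vehicle control mean in both replicates, plus primary screen hit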;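 note: peak minus minimum thallium fluorescence divided by baseline after K/Tl stimulus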
Kir2-1 sel – selectivity of KCNQ2 potentiators: effect on mouse Kir2.1; HEK293 Kir2.1, FluxOR thallium flux fluorescence; AID 2345; 1,200 compounds, 2% hits; shares compounds with KCNQ2 pot; activity over 3SD threshold, % at 10 µM;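 active = fluorescence ratio rise of at least 3 SD above the vehicle-control mean, seen in both replicates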
KCNQ2 W236L MoA – KCNQ2 potentiators acting on retigabine-insensitive rat KCNQ2 W236L mutant; shares compounds with KCNQ2 pot; CHO KCNQ2-W236L, automated patch clamp current; current increase over 3SD of negative controls (%), hits give high values, % at 25 µM; 940 compounds, 10% hits; AID 2558;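 active = current increase at least 3 SD of the untreated controls above them in both duplicate recordings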
Of the large screens only hits and unclear results are named; the others gave an inactive call (follow-up assays come after a bar, where shown). The list is not random: actives were taken first. Their share in the collection is about 1.6%.

COc1ccc(CCN(C)C(=O)c2oc3ccccc3c2C)cc1OC	none | Kir21 conf inh 38% | HEK293 ctr inactive
O=C(COc1ccc2c3c(c(=O)oc2c1)CCC3)Nc1ccccn1	none (no result: KCNQ2 pot)
Cc1onc(-c2c(F)cccc2Cl)c1C(=O)OCC(=O)c1c[nH]c2ccccc12	KCNQ2 pot 6.42 | Kir21 conf inh inactive | HEK293 ctr inactive | CHO-K1 ctr inactive | KCNQ1 sel pot inactive | KCNQ2 pot confirm inactive | Kir2-1 sel inactive
CCc1nnc(SCC(=O)NC2CC2)n1CC	none
COc1ccc(C(=O)OCC(=O)Nc2c(C)cccc2C)c(OC)c1OC	none (no result: KCNQ2 pot)
CC1C(=O)C(C)C(c2ccccc2F)NC1c1ccccc1F (stereo not drawn)	none (no result: KCNQ2 pot)
CCC(C)NCCOCCOc1ccccc1-c1ccccc1 (stereo not drawn)	none (no result: KCNQ2 pot) | Kir21 conf inh 44% | HEK293 ctr inactive
OCC1(Cc2ccc(F)cc2F)CCCN(Cc2ccc(Cl)cc2)C1 (stereo not drawn)	none (no result: KCNQ2 pot) | Kir21 conf inh 56% | HEK293 ctr inactive
Cc1cccc(NC(=O)CCCCCN2C(=O)[C@@H]3Cc4ccccc4CN3C2=O)c1	none (no result: KCNQ2 pot)
CCN(CC)S(=O)(=O)c1ccc(N2CCOCC2)c(NC(=O)c2ccccc2F)c1	none (no result: KCNQ2 pot)
COc1ccc(C(=O)NCC2(c3ccc(OC)c(OC)c3)CCCC2)c(OC)c1	none (no result: KCNQ2 pot)
CCCCOc1ccc(Br)cc1CSC(=N)N	none | Kir21 conf inh 20.0% | HEK293 ctr inactive
COc1cccc(/C=N/n2c(SC)nnc2-c2ccccc2)c1O	KCNQ2 pot 5.33 | Kir21 conf inh inactive | HEK293 ctr inactive | CHO-K1 ctr inactive | KCNQ1 sel pot inactive | KCNQ2 pot confirm inactive | Kir2-1 sel inactive
CC(CCc1ccccc1)NC(=S)NC(=O)c1ccco1 (stereo not drawn)	KCNQ2 pot 5.6 | Kir21 conf inh inactive | HEK293 ctr 183% | CHO-K1 ctr inactive | KCNQ1 sel pot inactive | KCNQ2 pot confirm inactive | Kir2-1 sel inactive | KCNQ2 W236L MoA inactive
CCOc1cc(CNCCO)cc(Br)c1OCc1ccc(Cl)cc1Cl	KCNQ2 inh -13 | Kir21 conf inh 21% | HEK293 ctr inactive
COc1cccc(-n2c(SCC(=O)NCc3cccs3)nc3ccccc3c2=O)c1	none (no result: KCNQ2 pot)
CCCCc1ccc(NC(=S)NCCN2CCOCC2)cc1	none (no result: KCNQ2 pot)
COc1ccc2[nH]c(=O)c(C(c3nnnn3C3CCCCC3)N3CCN(C)CC3)cc2c1 (stereo not drawn)	none (no result: KCNQ2 pot)
COC(=O)C1=C(COc2ccc(C=O)cc2OC)NC(=O)NC1c1cc(C)ccc1C (stereo not drawn)	none
O=C(Nc1cccc(C(=O)N2CCOCC2)c1)c1ccccc1Cl	none
CC(C)c1ccc(O)c(NC(=S)NC(=O)CCc2ccccc2)c1	none (no result: KCNQ2 pot)
COC(=O)c1nc(NNC(=O)c2ccccc2)sc1-c1ccccc1	none
Clc1ccc(CSc2nncn2-c2ccccn2)cc1	none
